From PubChem BioAssay (Tox21)
Several values for one entry are separate records, joined by “and”; a condition that tells them apart may be missing. Equal entries are not always repeated. Inconclusive results are not listed. A call without a number means that no potency is given here. A structure can be active in one record and inactive in another. Activity calls are given as the source filed them. Unless noted, the call rests on the fitted dose curve; in most records, active means well fitted curve in the direction sought with a large enough effect in the repeat runs; inconclusive means weak or mixed curves; inactive means no such curve, though single readings can be large; an effect the other way counts as inactive or inconclusive.

How the values were obtained:
[1] = qHTS assay to identify small molecule agonists of the vitamin D receptor (VDR) signaling pathway - cell viability counter screen (AID 743224); further: nearly all actives have a fitted effect of over 50% in size; further: potency means the concentration at half of the fitted maximal effect
How it was run: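 Counter screen run in the same wells as the VDR-bla reporter assay: CellTiter-Glo luminescence, 30 min at room temperature, after 16 h compound treatment at 37C of cells pre-plated for 4 h.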

[2] = qHTS assay to identify small molecule antagonists of the vitamin D receptor (VDR) signaling pathway - cell viability counter screen (AID 743225); further: nearly all actives have a fitted effect of over 50% in size; further: potency means the concentration at half of the fitted maximal effect
How it was run: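 Cells (VDR-UAS-bla HEK 293T) are plated, rested 4 h at 37C, dosed with compound and 3 nM final 1-alpha,25-dihydroxy vitamin D3, and incubated 16 h. Viability is taken from CellTiter-Glo luminescence in the reporter wells.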

[3] = qHTS assay to identify small molecule agonists of the NFkB signaling pathway - cell viability counter screen (AID 1159515; calls by dose curve; further: nearly all actives have a fitted effect of over 55% in size; further: potency means the concentration at half of the fitted maximal effect)
How it was run: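 Read by CellTiter-Glo luminescence (30 min, room temperature) in the wells also used for the beta-lactamase FRET read. ME-180 NFkB-bla cells at 2,000 per well were plated overnight, then exposed to compound for 5 hr at 37 C.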

[4] = qHTS assay to identify small molecule agonists of the endoplasmic reticulum stress response signaling pathway (AID 1159516; active means well fitted activation curve with a large enough effect in the signal ratio in the repeat runs, not every such curve was filed as active; the % refers to the signal ratio)
How it was run: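 Ratiometric FRET readout (405 nm excitation; 460 and 530 nm emission) of a beta-lactamase gene driven by the ER stress response element, after 2 hr substrate loading. HeLa ESRE-bla cells were seeded overnight and treated with compounds for only 5 hr at 37 C.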

[5] = qHTS assay to identify small molecule agonists of the endoplasmic reticulum stress response signaling pathway - cell viability counter screen (AID 1159517; calls by dose curve; further: nearly all actives have a fitted effect of over 50% in size; further: potency means the concentration at half of the fitted maximal effect)
How it was run: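 Steps: seed 1,500 ESRE-bla HeLa cells per well; incubate overnight at 37 C, 5% CO2; add compounds in DMSO for 5 hr; run FRET substrate 2 hr RT; add CellTiter-Glo, wait 30 min, read luminescence.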

[6] = biological target: Nuclear receptor ROR-gamma (Homo sapiens) (UniProt P51449); assay: qHTS assay to identify small molecule antagonists of the retinoid-related orphan receptor gamma (ROR-gamma) signaling pathway (AID 1159521; further: nearly all actives have a fitted effect of over 50% in size; further: potency means the concentration at half of the fitted maximal effect)
How it was run: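 RORγ antagonism is scored from reduced reporter luminescence in Tet-on CHO cells. Induction used 1 uM final doxycycline hyclate for 16 h at 37 C, following a 2 h compound exposure.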

[7] = qHTS assay to identify small molecule agonists of the AP-1 signaling pathway - cell viability counter screen (AID 1159525; calls by dose curve; further: nearly all actives have a fitted effect of over 55% in size; further: potency means the concentration at half of the fitted maximal effect)
How it was run: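 Same-well cytotoxicity counter screen of the Tox21 10K library in ME-180 cells. The readout is ATP-dependent luminescence after 5 h compound treatment. Data are normalised to DMSO and tetra n-octyl ammonium bromide controls.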

[8] = qHTS assay to identify small molecule agonists of the AP-1 signaling pathway (AID 1159526; calls by dose curve)
[9] = biological target: Retinoic acid receptor RXR-alpha (Homo sapiens) (UniProt P19793); assay: qHTS assay to identify small molecule agonists of the RXR signaling pathway (AID 1159527; calls by dose curve; further: nearly all actives have a fitted effect of over 35% in size)
Retinoic acid receptor RXR-alpha (Homo sapiens), sequence (P19793 whole entry, looked up): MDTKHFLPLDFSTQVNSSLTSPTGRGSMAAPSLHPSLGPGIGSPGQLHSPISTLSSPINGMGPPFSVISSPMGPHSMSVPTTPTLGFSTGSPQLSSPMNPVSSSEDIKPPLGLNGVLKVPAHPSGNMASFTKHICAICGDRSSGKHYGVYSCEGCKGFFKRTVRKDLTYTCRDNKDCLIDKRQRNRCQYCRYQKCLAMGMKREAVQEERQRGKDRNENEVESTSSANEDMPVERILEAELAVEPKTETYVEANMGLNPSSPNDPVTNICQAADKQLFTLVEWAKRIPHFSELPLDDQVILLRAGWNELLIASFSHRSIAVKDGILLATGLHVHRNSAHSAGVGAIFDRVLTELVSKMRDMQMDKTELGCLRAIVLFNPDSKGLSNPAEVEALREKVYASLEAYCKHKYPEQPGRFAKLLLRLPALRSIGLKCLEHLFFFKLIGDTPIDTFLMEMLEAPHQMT
How it was run: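 qHTS of the Tox21 10K library in GeneBLAzer RXR-alpha HEK 293T cells carrying a beta-lactamase reporter […]; 16 hr treatment, 9-cis retinoic acid as agonist control, FRET read-out.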

[10] = qHTS assay to identify small molecule agonists of the RXR signaling pathway - cell viability counter screen (AID 1159529); further: nearly all actives have a fitted effect of over 50% in size; further: potency means the concentration at half of the fitted maximal effect
How it was run: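 Cell viability is measured by CellTiter-Glo luminescence, 30 min at room temperature, in wells already read for beta-lactamase. Engineered HEK 293T cells (RXR-alpha-UAS-bla) are dosed 16 hr at 37 C. Tetraoctyl ammonium bromide serves as positive control.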

[11] = qHTS assay to identify small molecule antagonists of the retinoid acid receptor (RAR) signaling pathway - cell viability counter screen (AID 1159551); further: nearly all actives have a fitted effect of over 35% in size; further: potency means the concentration at half of the fitted maximal effect
How it was run: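 Cytotoxicity counter screen: ATP content quantified by CellTiter-Glo luminescence in C3RL4 cells treated 6 hr at 37 C with compound and retinol (1 uM final). Cells plated at 1,000/well and cultured overnight before dosing.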

[12] = qHTS assay to identify small molecule antagonists of the retinoic acid receptor (RAR) signaling pathway (AID 1159552; further: nearly all actives have a fitted effect of over 50% in size)
How it was run: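 Quantitative HTS in C3RL4 RARE-luciferase reporter cells. Compounds were added with 1 uM (final) retinol; luminescence was read after 6 hr.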

[13] = qHTS assay to identify small molecule agonists of the retinoic acid receptor (RAR) signaling pathway (AID 1159553); further: potency means the concentration at half of the fitted maximal effect
How it was run: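 Luminescence was measured 30 min after luciferase reagent addition at room temperature. Before that, C3RL4 reporter cells (1,000 per well, plated overnight) were treated with compound for 6 hr at 37 C and 5% CO2.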

[14] = qHTS assay to identify small molecule antagonists of the retinoid-related orphan receptor gamma (ROR-gamma) signaling pathway - cell viability counter screen (AID 1159520); further: nearly all actives have a fitted effect of over 50% in size; further: potency means the concentration at half of the fitted maximal effect
How it was run: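 Tet-on ROR gamma CHO cells were given compounds for 2 hr, then doxycycline hyclate at 1 uM final, and incubated 16 hr at 37 C. Viability was measured as ATP content by CellTiter-Glo luminescence.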

SMILES | Potency [1] | Potency [2] | Potency [3] | Potency [4] | Potency [5] | Potency [6] | Potency [7] | Potency [8] | Potency [9] | Potency [10] | Potency [11] | Potency [12] | Potency [13] | Potency [14]
CCOc1cccc(C2(N3CCN(c4ccccc4)CC3)CCC(C)CC2)c1 (stereo not drawn) | inactive | inactive | inactive | inactive | inactive | inactive | inactive | inactive | inactive | inactive | inactive | inactive | inactive | –
C=CCOC(=O)C(C)(C)OC(=O)c1cc(-n2c(=O)cc(C(F)(F)F)n(C)c2=O)ccc1Cl | inactive | inactive | inactive | inactive | inactive | inactive | inactive | inactive | – | inactive | inactive | – | – | inactive
COc1cc(CC(C)N)c(OC)cc1Br (stereo not drawn) | inactive | inactive | inactive | inactive | inactive | inactive | inactive | inactive | – | inactive | inactive | inactive | – | inactive
CCOP(=S)(S)OCC | inactive | inactive | inactive | inactive | inactive | inactive | inactive | inactive | – | inactive | inactive | inactive | – | inactive
CC(Oc1cc(Cl)c(Cl)cc1Cl)C(=O)O (stereo not drawn) | inactive | inactive | inactive | inactive | inactive | inactive | inactive | inactive | – | inactive | inactive | – | inactive | inactive
CC(C)(C)OOC(C)(C)CCC(C)(C)OOC(C)(C)C | inactive | inactive | inactive | inactive | inactive | inactive | inactive | inactive | – | inactive | inactive | inactive | inactive | inactive
COc1ccc(C(=O)c2c(C)n(CCN3CCOCC3)c3ccccc23)cc1 | inactive | inactive | inactive | inactive | inactive | inactive | inactive | inactive | – | inactive | inactive | inactive | inactive | inactive
O=C=NC1CCCCC1 | inactive | inactive | inactive | inactive | inactive | inactive | inactive | inactive | inactive | inactive | inactive | inactive | 1.94 µM (active) | –
ClCc1ccccc1Cl | inactive | inactive | inactive | inactive | inactive | inactive | inactive | inactive | inactive | inactive | inactive | inactive | inactive | –
CC1(C)CC(=O)CC(C)(C)N1[O] | inactive | inactive | inactive | inactive | inactive | inactive | inactive | inactive | – | inactive | inactive | inactive | inactive | inactive
Clc1ccc(Cl)c(Cl)c1 | inactive | inactive | inactive | inactive | inactive | inactive | inactive | inactive | – | inactive | inactive | inactive | inactive | inactive
NNCCO | inactive | inactive | inactive | inactive | inactive | inactive | inactive | inactive | – | inactive | inactive | inactive | inactive | inactive
CC(C)(C)N(NC(=O)c1ccc(Cl)cc1)C(=O)c1ccccc1 | inactive | inactive | inactive | inactive | inactive | inactive | inactive | inactive | inactive | inactive | inactive | inactive | inactive | –
CC(C)(C)CC(C)(C)c1ccc(O)cc1 | 15.5 µM (active) and inactive | 17.4 µM (active) | 21.9 µM (active) | inactive | 21.9 µM (active) | 54.5 µM (active) and inactive | 17.4 µM (active) | – | – | 17.4 µM (active) and 23.9 µM (active) | 43.3 µM (active) | – | – | 27.3 µM (active)
CCC(C)Cl (stereo not drawn) | inactive | inactive | inactive | inactive | inactive | inactive | inactive | inactive | inactive | inactive | inactive | inactive | inactive | –
CC(C)CCON=O | inactive | inactive | inactive | inactive | inactive | inactive | inactive | inactive | inactive | inactive | inactive | inactive | inactive | –
C=CCc1ccc(OC(=O)Cc2ccccc2)c(OC)c1 | inactive | inactive | inactive | inactive | inactive | inactive | inactive | inactive | – | inactive | inactive | inactive | inactive | inactive
CCCN(CCC)C(=O)Cc1c(-c2ccc(Cl)cc2)nc2ccc(Cl)cn12 | inactive | inactive | inactive | inactive | inactive | inactive | inactive | inactive | – | inactive | inactive | inactive | inactive | inactive
CCCSP(=S)(OCC)Oc1ccc(SC)cc1 (stereo not drawn) | – | inactive | inactive | inactive | inactive | inactive | inactive | inactive | – | inactive | inactive | inactive | – | inactive
CCCC[N+]1(C)[C@@H]2CC(OC(=O)[C@H](CO)c3ccccc3)C[C@H]1[C@@H]1O[C@@H]12 (stereo partly drawn) | inactive | inactive | inactive | inactive | inactive | inactive | inactive | inactive | – | inactive | inactive | – | – | inactive
